Bioassay records from PubChem BioAssay.
CHX counter – affects cycloheximide protein synthesis inhibition readout, counter-screen; AID 2314; 300,000 compounds, 12% hits; max response, %; cell reporter, cycloheximide protein synthesis inhibition counterscreen; in the data active means max response mostly above about 13%, no sharp cut-off; inactive means mostly below about 14%; further: read at 38.3 µM for the half of the compounds with a filed dose; 0% is about no effect
Pf growth 48h – inhibits P. falciparum growth in the first generation, 48 h | Potency, µM (highest dose often 28.7 µM), without a hit: top-dose activity change, negative = inhibition, actives largely listed as inhibitors | P. falciparum luciferase growth in erythrocytes, 48 h | 310,000 compounds, 5.9% hits; further: potency means the concentration at half of the fitted maximal effect; on the % scale 0 is the no-effect control and ±100 the full control effect
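Compounds are pin-transferred into medium, infected erythrocytes (2% hematocrit, 0.1% parasitemia final) are added, and plates sit one parasite generation at 37 C in 5% CO2. Detection reagent is then added and luminescence measured.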
Pf growth 96h – P. falciparum growth inhibition at 96 hour, primary screen for plastid delayed-death inhibitors. Potency, µM (top dose mostly 28.7 µM), without a hit: at the highest dose activity change, negative = inhibition, hits mostly inhibitors. AID 504834. 320,000 compounds, 6.9% hits. P. falciparum luciferase reporter growth, 96 h; further: potency means the concentration at half of the fitted maximal effect; on the % scale 0 is the no-effect control and ±100 the full control effect
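Compounds incubated with erythrocytes infected by luciferase-expressing P. falciparum (2% hematocrit, 0.05% parasitemia final) for 96 hours, 37 C in 5% CO2. Growth inhibition scored as decreased luciferase luminescence.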
Shiga toxin inh – blocks Shiga toxin action in Vero cells; inhibition, % at 38.7 µM; AID 2315; 290,000 compounds, 9.2% hits; Vero cells, Shiga toxin protein synthesis inhibition reporter; in the data active means inhibition mostly above about 28%, no sharp cut-off; inactive means mostly below about 43%; further: 0% is about no effect
NS1 function inh – inhibitors of influenza NS1 protein function. Potency, µM (series often up to 46.1 µM), without a hit: top-dose activity, positive = more growth. 270,000 compounds, 0.4% hits. AID 2326; calls by dose curve; further: potency means the concentration at half of the fitted maximal effect; actives are rising curves; nearly all actives have a fitted effect of over 50% in size
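S. cerevisiae expressing influenza A NS1, grown in glucose, washed, then diluted 1:100 into pH 6.0 -URA galactose medium with 23 nl compound. Growth recovery read as OD600; NS1-free strain serves as control.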
Starred values were filed as active, the others as inactive; i = inactive; ? = inconclusive; nt = no result given. Most compounds without a hit are left out; they make up all but 21% or so of the library. Unless noted, the call rests on the fitted dose curve; in most records, active means well fitted inhibition curve with a large enough effect; inconclusive means small, poorly fitted or top-dose-only effect, or another doubt; inactive means no such curve, though single readings can be large or run the other way.

SMILES | CHX counter | Pf growth 48h | Pf growth 96h | Shiga toxin inh | NS1 function inh
Cc1ccc(NC(=O)Nc2ccc3c(c2)OCO3)c(OC(F)F)c1 | 48* | 76% | 7% | 103* | -3%
CC1CCC(NC(=O)CC(C)(C)Cc2nc3ccccc3c(=O)[nH]2)CC1 (configuration not stated) | 16* | 9% | ? | 51 | ?
CSc1nc(C)cc(Oc2ccc(=O)[nH]n2)n1 | 4 | 28% | -20% | -11 | nt
CCOc1cc(C(=O)N/N=C(\C)Cc2ccc(OC)cc2)cc(OCC)c1OCC | -3 | 18% | 12% | -18 | 10%
CCOC(=O)C1CCN(c2nc3ccccc3nc2C(C#N)C(=O)OC(C)C)CC1 (configuration not stated) | -2 | ? | 9% | -4 | -5%
CC1CCCC(NC(=O)C2CCN(S(=O)(=O)N3CCCCCC3)CC2)C1C (configuration not stated) | -3 | ? | ? | 10 | -5%
Cc1ccc(S(=O)(=O)NNC(=O)NC23CC4CC(CC(C4)C2)C3)cc1 | -2 | 12% | 17% | -3 | 3%
O=C(CNC(=O)c1ccccc1Cl)Nc1ccc(F)cc1 | 19* | 28% | ? | 11 | -4%
COc1ccc(OC)c(S(=O)(=O)N2CCC3(CC2)OCCN3S(=O)(=O)c2cccs2)c1 | nt | ? | 10µM* | nt | nt
O=C(Cn1cnc2cc([N+](=O)[O-])ccc2c1=O)NC(c1ccccc1)c1ccccc1 | -1 | -27% | ? | -15 | 21%
Cc1nnsc1C(=O)N1CCCC(N2CCN(c3cccc(C(F)(F)F)c3)CC2)C1 (configuration not stated) | 2 | 13µM* | ? | 1 | -6%
COc1ccc(-c2cc3c(=O)n(CC(=O)Nc4cccc(Cl)c4)ncn3n2)cc1 | 2 | 38% | 46% | 20 | -3%
S=C(Nc1ccc2cn[nH]c2c1)Nc1ccccc1Cl | 73* | 114% | 175% | 51* | -4%
O=C1CCCC2=C1C1O[C@](c3ccsc3)(Cc3c1ccc1ccccc31)O2 | 15* | ? | ? | i | -2%
Cc1noc(C)c1-c1ccc2ncnc(NCc3ccccc3C(F)(F)F)c2c1 | 17 | nt | nt | 5 | nt
COc1ccc(C2(c3ccc(OC)cc3)NC(=O)N(CC(=O)N(C)C3CCC(C)CC3)C2=O)cc1 (configuration not stated) | nt | 10µM* | ? | nt | nt
CC(C)NCC1CCc2cc(CO)c([N+](=O)[O-])cc2N1 (configuration not stated) | 3 | 35% | 40% | 1 | 4%
CCN1CCc2c(sc(NC(=O)COc3ccccc3)c2C(=O)OC)C1 | -1 | 15µM* | 0% | -14 | -7%
Cn1c(-[n+]2c(-c3ccccc3)cc(-c3ccccc3)cc2-c2ccccc2)nc2c([N+](=O)[O-])cccc21 | -3 | 12µM* | ? | -6 | -30%
O=C(Nc1ccc2c(c1)OCCO2)c1cnc2n(c1=O)CCS2 | 30* | 65% | 148% | 18 | -30%
Cc1cc2nc(-c3ccc[nH]c3=O)n(Cc3ccccc3F)c2cc1C | 38* | 13% | 50% | 43* | 1%
O=C(N/N=C/C=N/NC(=O)c1ccco1)c1ccco1 | 12 | -9% | -14% | -10 | -49%
CC1Cn2cc(C(=O)Nc3ccccc3C(F)(F)F)c(=O)c3c(Cl)ccc(c32)O1 (configuration not stated) | nt | 2% | 39% | nt | nt
N#Cc1nc(COc2ccc(Cl)cc2)oc1NCc1ccc2c(c1)OCO2 | 4 | nt | 10µM* | -25 | -5%
CC(C)C[C@H](NC(=O)[C@H](Cc1ccccc1)NC(=O)CNC(=O)[C@H](CCC(=O)O)NC(=O)[C@H](CCCNC(=N)N)NC(=O)[C@H](C)NC(=O)[C@H](C)NC(=O)[C@@H](N)CC(=O)O)C(=O)N[C@@H](CC(=O)O)C(=O)N[C@H](C(=O)N[C@@H](CC(C)C)C(=O)N[C@H](C(=O)N[C@H](C(=O)N[C@@H](CC(C)C)C(=O)N[C@@H](Cc1cnc[nH]1)C(=O)N[C@@H](CCCNC(=N)N)C(=O)N[C@@H](C)C(=O)NCC(=O)N[C@@H](C)C(=O)N[C@@H](CCCNC(=N)N)C(=O)O)C(C)C)C(C)C)[C@@H](C)O | -4 | nt | nt | 14 | nt
SMILES | CHX counter | Pf growth 48h | Pf growth 96h | Shiga toxin inh | NS1 function inh
Cc1ccc(S(=O)(=O)N/N=C/c2cccc3nccnc23)cc1 | 0 | -2% | -7% | -9 | 3%
Cc1ccc(NC(=S)N2CCC(c3ccccc3)C2)c(Cl)c1 (configuration not stated) | 19 | i | 6% | 72* | nt
CCOCCN1CCN(c2c(CC)c(C)nc3cc(-c4cc(OC)cc(OC)c4)nn23)CC1 | 0 | 1.5µM* | 9% | 14 | -26%
CCOC(=O)N/N=C(\C)c1ccc(Oc2ncccn2)cc1 | -10 | 12% | 7% | -7 | 3%
COc1ccc2[nH]c3c(NCCN4CCCCC4)ncnc3c2c1 | 6 | 2.1µM* | 20% | 4 | 5%
COc1ccc(CCc2nnc(CCC(=O)NCC3CCCO3)o2)cc1 (configuration not stated) | 7 | 23% | -17% | 13 | 10%
O=C(NCc1ccco1)c1ccc2c(c1)N(Cc1ccccc1)CCS2 | 8 | ? | ? | 18 | -12%
CCOc1ccc(NC(=O)COc2ccc(C(=O)NC(C)c3ccc(S(N)(=O)=O)cc3)cc2OC)cc1 (configuration not stated) | nt | 12µM* | ? | nt | nt
O=C(NC(=S)NNC(=O)c1ccco1)c1ccc(Br)cc1 | 13 | 29% | ? | 23 | -89%
O=c1[nH]nc(-c2ccc(F)cc2)cc1Cc1ccc(F)cc1 | -2 | 1% | 0% | 9 | 2%
COc1ccc(C/C(C)=N/NC(=O)c2ccc(Cl)cc2)cc1 | 14* | 14% | -5% | 37* | nt
Cc1ccc(C(=O)c2ccc(C)cc2)cc1 | 40* | i | -28% | 79* | nt
O=C(C1=C(O)C(=O)N(c2nccs2)C1c1ccccc1)c1cc2ccccc2o1 (configuration not stated) | 44* | 109% | 147% | 59* | -4%
CCn1c(=O)c(C(=O)NCc2ccccn2)c(O)c2ccccc21 | 0 | -16% | 12µM* | -6 | -154%
CCOc1ccccc1C(=O)Nc1ccc2nc(N3CCN(c4ncccn4)CC3)cc(C)c2c1 | nt | nt | nt | nt | -55%
c1ccc(CSc2nnc(Cc3ccccc3)o2)cc1 | 40* | 66% | 450% | 54* | -4%
O=C(NCCc1cccs1)C1CCC(=O)N(CCc2cccc(F)c2)C1 (configuration not stated) | 12 | 11% | ? | 16 | -2%
COc1ccc([C@H]2CC(=O)C=C(c3ccccc3-c3ccccc3)C2)cc1 | nt | ? | 13µM* | nt | nt
Cc1ccnc(NCc2ccc(Cl)cc2)c1 | 25* | 12% | 166% | 49* | 2%
Cn1c(-c2cc3ccc(OC(=O)C(C)(C)C)cc3oc2=O)nc2ccccc21 | 12 | 56% | 113% | 32 | -5%
Cc1ccc2c(c1)COc1c3ccc(C(=O)N4CCOCC4)cc3nn1-2 | 55* | 101% | 97% | 96* | -6%
COc1cc(/C=C/c2noc(-c3ccccc3O)n2)cc(OC)c1OC | 18 | 74% | 96% | 26 | -5%
CCN1C(=O)c2ccc(C(=O)Nc3ccc4c(c3)OCO4)cc2C1=O | 23* | 33% | 1% | 62* | 12%
CCOC(=O)N1CCN(C(=O)c2ccc3c(c2)N(C)C(=O)/C(=C\c2ccc(OCC)c(OC)c2)S3)CC1 | 13 | 1.2µM* | 52% | 10 | -2%
O=C(N/N=C/c1cccs1)c1ccc2ncccc2c1 | 18 | -6% | 1% | 46* | -7%
